# Inconclusive results are not listed. Where a call stands in place of a potency, no number is given. Activity calls are given as the source filed them. The call rests on the fitted dose curve.
# Molecular target: D(2) dopamine receptor (Homo sapiens) (UniProt P14416)
# Test: Dopamine D2 receptor (DRD2) small molecule agonists, cell-based qHTS assay (AID 1963594); further: nearly all actives have a fitted effect of over 35% in size
# Details: HEK293-DRD2 cAMP HTRF, agonist mode, 30 min; series mostly up to 92.4 µM
# From the text: National Center for Advancing Translational Sciences [NCATS]
# Division of Preclinical Innovation [DPI]
# U.S. Environmental Protection Agency [EPA]
# National Institutes of Environmental Health Sciences [NIEHS]
# National Toxicology Program [NTP]
# U.S. Food and Drug Administration [FDA]
# DRD2 is the D2 subtype of the dopamine receptor, which is coupled to Gi subtype of G protein-coupled receptor. This G protein-coupled receptor inhibits adenylyl cyclase activity. The DRD2-HEK293 cell line stably expressing D2 dopamine receptor can be used for screening agonists and antagonists of interactions between D2 and its ligands. The Hek293-DRD2 cAMP assay is based on HTRF technology. It measures changes of cAMP accumulation in response to Gi coupled GPCR activation or inhibition.
# Tox21 Assay Protocol Summary:
# DRD2-Hek293 cells were dispensed at 600 cells/3uL/well in 1536-well white plates using a Multidrop Dispenser. After the assay plates were incubated at a 37 C/5% CO2 incubator for 24 h, 1 uL of Ro20-1724 at final concentration of 0.1 mM was transferred to the assay plate by a Flying Reagent Dispenser. Following Ro20-1724 addition, 23 nL of compound dissolved in DMSO, positive controls or DMSO only was added to the assay plates via Wako pintool station. The assay plates were incubated at room temperature for 10 min. Next, 1 uL of NKH477 at 200nM was added into the plates. After the assay plates were incubated at room temperature for an additional 30 min, 2.5 ul/well of cAMP-d2 and 2.5 ul/well of anti-cAMP-cryptate were added respectively into the assay plates using a Flying Reagent Dispenser. The plates were incubated at room temperature for 1 h. The fluorescence intensity in the plates was measured at 340 nm excitation and 665 & 620 nm emission by an Envision plate reader.
# Potency means the concentration at half of the fitted maximal effect.
# D(2) dopamine receptor (Homo sapiens), sequence (P14416 whole entry, looked up): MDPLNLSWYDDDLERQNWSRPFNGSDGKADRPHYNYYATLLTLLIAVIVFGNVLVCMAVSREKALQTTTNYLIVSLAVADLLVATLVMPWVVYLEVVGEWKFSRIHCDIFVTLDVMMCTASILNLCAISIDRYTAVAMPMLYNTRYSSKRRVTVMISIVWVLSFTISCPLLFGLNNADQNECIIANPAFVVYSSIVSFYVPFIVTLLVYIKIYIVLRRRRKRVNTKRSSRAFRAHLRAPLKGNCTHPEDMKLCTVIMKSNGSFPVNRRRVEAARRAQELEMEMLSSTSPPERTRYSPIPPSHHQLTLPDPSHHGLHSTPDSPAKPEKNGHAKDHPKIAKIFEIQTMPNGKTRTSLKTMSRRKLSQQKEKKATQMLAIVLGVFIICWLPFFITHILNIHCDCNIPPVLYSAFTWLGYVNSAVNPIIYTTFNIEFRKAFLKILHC
SMILES,Potency,activation
Nc1nc(Cl)nc2c1ncn2[C@@H]1O[C@H](CO)[C@@H](O)[C@@H]1F,422 nM (active),–
Cc1cccc(C(=O)O)c1[N+](=O)[O-],inactive,–
COC(=O)c1ccccc1Cl,inactive,–
O=S(O)O,–,2.66% [at 19 µM] (inactive)
CC1(C)C(=O)N(CO)C(=O)N1CO,inactive,–
CCN(CC)CCOC(=O)C1(c2ccccc2)CCCC1,inactive,–
O=C(O)c1cccc(C(=O)O)c1C(=O)O,inactive,–
N#Cc1c(F)cccc1F,inactive,–
CCc1cccc(CC)c1,inactive,–
CN(C)CCc1c[nH]c2ccc(CS(=O)(=O)N3CCCC3)cc12,inactive,–
CCCCCCC(O)CO (stereo not given),inactive,–
CN1CCN(CC(=O)N2c3ccccc3C(=O)Nc3cccnc32)CC1,–,-0.938% [at 8.39 µM] (inactive)
O=C(/C=C/c1ccccc1)OCCCc1ccccc1,inactive,–
Clc1nc(C(Cl)(Cl)Cl)c(Cl)c(Cl)c1Cl,inactive,–
CCc1cccc(C)c1N(C(=O)CS(=O)(=O)O)C(C)COC (stereo not given),inactive,–
O=c1[nH]cccc1O,inactive,–
CCOC(=O)c1ccc(NC(=O)CN2CCCCC2)cc1,inactive,–
CC(=O)Nc1ccc(C)c(Cl)c1,inactive,–
CCc1cccc(CC)c1NC(=O)CN(CC(=O)O)CC(=O)O,inactive,–
O=C(O)c1cn(C2CC2)c2cc(Cl)c(F)cc2c1=O,inactive,–

SMILES,Potency,activation
CN1CCOC(c2ccccc2)c2ccccc2C1 (stereo not given),inactive,–
CCCCCCCCCCCc1ccccc1,inactive,–
CO[Si](OC)(OC)OC,inactive,–
CCCCCCCCOS(=O)(=O)O,inactive,–
O=C(O)CCCCCCC(=O)O,inactive,–
O=C(C(Cl)Cl)N1CCOC12CCCCC2,inactive,–
O=C1OC(O)C(C(Cl)Cl)=C1Cl (stereo not given),inactive,–
CC1(C)S[C@@H]2[C@H](NC(=O)C(c3ccccc3)S(=O)(=O)O)C(=O)N2[C@H]1C(=O)O (stereo not given in full),inactive,–
CC(C)(O)c1ccccc1CC[C@@H](SCC1(CC(=O)O)CC1)c1cccc(/C=C/c2ccc3ccc(Cl)cc3n2)c1,inactive,–
CCN(CC)CCOC(=O)C(c1ccccc1)c1ccccc1,inactive,–
CC(=O)NO,inactive,–
COC(=O)c1ccc(OC)cc1,inactive,–
Cc1ccc(C)c(N)c1,inactive,–
CCOc1ccc2ccccc2c1C(=O)N[C@@H]1C(=O)N2[C@@H]1SC(C)(C)[C@@H]2C(=O)O,inactive,–
FC(F)(F)C(F)(F)C(F)(F)C(F)(F)C(F)(F)C(F)(F)C(F)(F)C(F)(F)C(F)(F)C(F)(F)F,–,-0.702% [at 8.39 µM] (inactive)
Clc1cc(Cl)c(Cl)nc1Cl,inactive,–
Cc1ccc(-n2[nH]c(C)c(N=Nc3cccc(-c4cccc(C(=O)O)c4)c3O)c2=O)cc1C,inactive,–
CO[C@H]1O[C@H](CO)[C@@H](O)[C@H](O)[C@H]1O,inactive,–
COc1ccccc1Oc1c(NS(=O)(=O)c2ccc(C(C)(C)C)cc2)nc(-c2ncccn2)nc1OCCO,inactive,–
CC1(C)CC(OC(=O)CCCCCCCCC(=O)OC2CC(C)(C)NC(C)(C)C2)CC(C)(C)N1,–,-4.7% [at 19 µM] (inactive)

# Reference: PubChem BioAssay (Tox21)
